Data: PubChem BioAssay (NCI)
“And” between values parts separate entries of the source, which are not always exact repeats. Equal entries are not always repeated. The panel holds about 83,000 compounds, 20% with a hit somewhere; the sample as a whole holds those more often.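 Percent growth is the endpoint: 0 to 100 indicates growth inhibition (40 means 60% inhibition), 0 means no net growth, and negative values indicate cell death.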 The source made the active and inactive calls.

Tested on: HL-60(TB) leukemia
Assay: NCI-60 one-dose screen, 48 h (100 = growth as untreated, 0 = no growth, -100 = all killed)
Conditions: 10 µM unless noted
Experimental: Growth inhibition of the HL-60(TB) human tumor cell line is measured as a screen for anti-cancer activity. Cells are grown in 96 well plates and exposed to the test compound for 48 hours. Compounds are tested at a single concentration, which is 10^-5 M for most compounds. The reported endpoint is percent growth (GI% or GIPRCNT), where numbers from 0 - 100% represent growth inhibition, and numbers from -100% - 0 represent cell death. For example, a value of 40 represents 60% growth inhibition. A value of 0 means no net growth occurred over the course of the experiment. A value of -40 indicates 40% of cells at the beginning of the experiment died by the end of the experiment. A value of -100 means all cells are dead at the end of the experiment.
NCI-60 Human Tumor Cell Lines Screen was performed using the standard one-dose NCI protocol, which is described in more detail at https://dtp.cancer.gov/discovery_development/nci-60/default.htm.
Compounds with GIPRCNT values below 10 were considered active. Activity score was based on GIPRCNT using the following formula: […]
Score is 0 for GIPRCNT values of 100 or above, 50 for GIPRCNT values of 0, and 100 for GIPRCNT values of -100.

SMILES | growth
CC1=C[C@H]2O[C@@H]3C[C@H]4OC(=O)/C=C\C=C\[C@H]([C@@H](C)O)OCC[C@@H](C)[C@H](O)C(=O)OC[C@@]2(CC1)[C@]4(C)[C@]31CO1 | -50.3% (active)
CCN1C(=O)N(CC)C2SC(N/N=C/c3ccccc3)=NC21 (stereo not given) | 4% (active)
Cc1cc(S(=O)(=O)N(C)C)cc(NCC(=O)NC(=O)NCC(C)C)c1C | 128% (inactive)
CNC(=O)c1cc(Oc2ccc3nc(NC(=O)c4cccc(OC(F)(F)F)c4)sc3c2)ccn1 | 67.5% (inactive)
CC(=O)N(O)CCCCCNC(=O)CCC(=O)N(O)CCCCCNC(=O)CCC(=O)N(O)CCCCCN(CCCCCCCCCC[P+](c1ccccc1)(c1ccccc1)c1ccccc1)CCCCCCCCCC[P+](c1ccccc1)(c1ccccc1)c1ccccc1 | -25.7% (active)
NS(=O)(=O)c1ccc(Nc2nc(Nc3ccccc3)nc(-n3nc(-c4ccccc4)cc3-c3ccccc3)n2)cc1 | 4.82% (active)
CCNC(=O)Oc1ccc(/C(=C(/C)c2ccccc2)c2ccc(OCCN3CCCCCC3)cc2)cc1 | -19.2% (active)
O=c1c2ccccc2cc2n1CCN=C2c1ccccc1 | 97.8% (inactive)
CC1=C(CCC=NNC(N)=O)C2=C(C)C3(CC3)[C@@](C)(O)C(=O)C2=C1 | 5.99% (active)
O=C(N/N=C/c1cc2ccccc2nc1Cl)c1cc(-c2nc3ccccc3[nH]2)nc2ccccc12 | 92% (inactive)
N#Cc1nc(-c2ccccc2)oc1N1CC[C@@H](CO)C1 | 90.6% (inactive)
CC1=C[C@H]2O[C@@H]3C[C@H]4OC(=O)/C=C\C=C\[C@H]([C@@H](C)O)OCC/C(C)=C/C(=O)OC[C@@]2(CC1)[C@]4(C)[C@]31CO1 | -44.9% (active)
CC(C)=CCC[C@](C)(O)[C@H]1CC[C@]2(C)[C@@H]1CC[C@@H]1[C@@]3(C)CCC(NC(=O)c4ccccc4C(=O)O)C(C)(C)[C@@H]3CC[C@]12C (stereo not given in full) | 90.2% (inactive)
CN(c1ccc(Br)cc1)S(=O)(=O)c1ccc(-c2cnc(C3CC3)o2)cc1 | -25.1% (active)
O=C(O)c1cn(C2CC2)c2cc(N3CCN(C(=O)CN4C(=O)CSC4=O)CC3)c(F)cc2c1=O | 135% (inactive)
CC(C)(C)Nc1nc2c(OCCc3ccccc3)cccn2c1-c1cccc(Oc2ccccc2)c1 | 0.841% (active)
CC(=O)OC[C@]12CC[C@@H](C(=O)/C=C/c3cccnc3)[C@@H]1[C@H]1CC[C@@H]3[C@@]4(C)CC[C@H](OC(C)=O)C(C)(C)[C@@H]4CC[C@@]3(C)[C@]1(C)CC2 | -15.1% (active)
CN1CCN(CCCCCC(=O)Nc2nc(-c3cccc(NS(=O)(=O)c4cccc5c(N(C)C)cccc45)c3)cs2)CC1 | 75.1% (inactive)
C#C[C@]1(O)CC[C@H]2[C@@H]3CC=C4c5sc(-c6cccc(O)c6)nc5CC[C@]4(C)[C@H]3CC[C@@]21C | -30.7% (active)
CC1(C)C=Cc2cc(/C(N)=N/C(N)=N/c3nc4ccccc4s3)ccc2O1 | 72.9% (inactive)

SMILES | growth
N#Cc1nc(-c2ccccc2)oc1N1CCC(C2(C(F)(F)F)N=N2)CC1 | 95.4% (inactive)
C/C=C/CC(C)C(O)[C@H](NC(=O)[C@@H]1CCCN1C(=O)C(C)(C)NC(=O)CCCCCCC)C(=O)N[C@@](C)(CC)C(=O)N[C@@H](CCC(N)=O)C(=O)N[C@H](CCC(N)=O)C(=O)NC(C)(C)C(=O)NC(C)(C)C(=O)N[C@@H](CCC(N)=O)C(=O)N[C@H](CC(C)C)C(=O)N[C@H](CO)CC(C)C (stereo not given in full) | 94.8% (inactive) and -6.76% (active)
COC[C@]12CCC(C)(C)C[C@H]1C1=CC[C@@H]3[C@@]4(C)CCCNC(C)(C)[C@@H]4CC[C@@]3(C)[C@]1(C)CC2 | -65.3% (active)
CCNC(=NCCCN(C)C)N/C(N)=N/c1nc2ccccc2s1 | 90.9% (inactive)
O=C(/C=C/c1cccc(C(F)(F)F)c1)Nc1cccc(C(F)(F)F)c1 | 38.3% (inactive)
C[C@H]1OCC2(CCN(c3cnc(C(=O)Nc4cc(F)cc5cccnc45)cn3)CC2)[C@H]1N | 18.9% (inactive)
COc1ccccc1/C=C/C(=O)c1nnn(-c2ccc(C(=O)O)cc2)c1C | 83.2% (inactive)
Nc1ncc(-c2ccc3ncnc(NCc4ccccc4)c3c2)cn1 | 44.1% (inactive)
CN(C)CCCNc1c2ccccc2nc2c1oc1ccc(Cl)cc12 | -1.29% (active)
CSc1ccc2c(c1)N(C(=O)/C(C#N)=C/c1c[nH]c3ccccc13)c1ccccc1S2 | 12.8% (inactive)
CC(=O)c1cc(C(=O)N2c3ccccc3Sc3ccccc32)n2ccc3ccccc3c12 | 9.89% (active)
CCN(CC)c1ccc(C=O)c(OCc2cn(CC(=O)Nc3ccc(Cl)cc3)nn2)c1 | 69.7% (inactive)
CC1=C2C(=C[C@@](C)(COS(N)(=O)=O)[C@@H]2O)C(=O)[C@](C)(O)C12CC2 | 61.4% (inactive)
Cc1ccc(S(=O)(=O)NCCCNc2nccc(-c3[nH]c(-c4ccccc4)nc3-c3ccc(F)c(O)c3)n2)cc1 | 82.4% (inactive)
COc1ccc(-c2nnc(SCc3ccc(O)c4ncccc34)n2-c2ccccc2)cc1 | 10.9% (inactive)
C#CCOc1ccc(C(Nc2cc(Cl)ccc2Cl)c2nnnn2C2CCCCC2)cc1 (stereo not given) | 88.4% (inactive)
C=C(C)[C@@H]1CC[C@]2(COP(=O)(OCC)OCC)CC[C@]3(C)[C@H](CC[C@@H]4[C@@]5(C)CCCNC(C)(C)[C@@H]5CC[C@]43C)[C@@H]12 | -56.4% (active)
COc1cc(/C=C/C(=O)c2cc(OC)c(OC)c(OC)c2)ccc1OCc1ccccc1 | -9.27% (active)
COc1ccc(-c2nc3cc(Cl)c(Cl)cc3n2CC(=O)N=Nc2c(O)[nH]c3ccccc23)cc1 | 92.5% (inactive)
CCNC(=O)N1CCc2cc(OC)c(OCCc3ccc(OC)nc3)cc2C1c1ccc(OC)cc1C (stereo not given) | 11.5% (inactive)
